# In PubChem BioAssay (NCI):
# About 83,000 compounds went through this panel and 20% of them were active in at least one assay; those are over-represented in the sample as a whole.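 48-hour exposure, single concentration, 96-well plates; percent growth endpoint where 0 means no net growth. Active: below 10.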 Active and inactive are the calls of the source.
# System: 786-0 renal
# Assay: NCI-60 one-dose screen, 48 h (100 = growth as untreated, 0 = no growth, -100 = all killed)
# Conditions: 10 µM unless noted
row,SMILES,growth
1,NC(=S)N/N=C/C(=O)O,104% (inactive)
2,CS(=O)(=O)c1ccc(-c2[nH]c3ccc(F)cc3c2/C=N/NC(N)=S)cc1,40.3% (inactive)
3,O=[N+]([O-])c1ccc(-c2cc3c(Nc4ccc(Cl)c(C(F)(F)F)c4)ncnc3s2)cc1,19.2% (inactive)
4,COC(=O)c1ccc(CSc2nnc(-c3ccncc3)o2)cc1,100% (inactive)
5,NS(=O)(=O)Oc1ccc(NC(=O)C23CC4CC(CC(C4)C2)C3)cc1Cl,98.2% (inactive)
6,O=C1N(c2ccccc2)C(=S)N[C@]12[C@H](c1ccccc1)C1CCCN1[C@]21C(=O)NC2C=CC(Cl)=C[C@H]21 (stereo partly specified),97% (inactive)
7,COc1ccc(-c2nc3ncccn3c2/C=C/C(=O)c2cc(OC)c(OC)c(OC)c2)cc1,-26% (active)
8,N#C/C(=C\c1ccc(Br)cc1)n1nnc2cc(Cl)c(Cl)cc21,43.8% (inactive)
9,O=S(=O)(Cc1ccccc1)c1nc2ccccc2s1,88.9% (inactive)
10,COc1ccc(-c2nnc(-c3ccc4c(c3)nc(-c3ccccc3)n4C3CCCCC3)o2)cc1,77.5% (inactive)
11,CN1CCC(=C2c3ccccc3C=Cc3ccccc32)CC1,67.5% (inactive)
12,CNC(=O)NCC1OC(n2cnc3c(NC(=O)Nc4ccccc4)ncnc32)C2OC(C)(C)OC12 (stereo unspecified),105% (inactive)
13,COc1ccc(-c2cncnc2N)cc1OC,107% (inactive)
14,O=[N+]([O-])c1ccccc1C(O)Cc1ccc2ccccc2n1 (stereo unspecified),104% (inactive)
15,CCn1c(Sc2nnc(NC(C)=O)s2)nc2c1c(=O)n(C)c(=O)n2C,99.6% (inactive)
16,CN1C(=O)CCC(N2C(=O)c3cccc(NCCOCCOCCNC(=O)c4cc5c(o4)C(=O)c4ccccc4C5=O)c3C2=O)C1=O (stereo unspecified),8.13% (active)
17,CC/C=C/[C@@H]1C=C[C@@H]2CCC[C@H]2[C@@H]1CC[C@H](O)[C@H](C)N,-92.4% (active)
18,Cc1ccc2c(n1)C(=O)C(Oc1ccc(F)cc1)=CC2=O,107% (inactive)

row,SMILES,growth
1,C/C(=N\NC(=O)Cn1c(-c2ccc(S(C)(=O)=O)cc2)nc2cc(Cl)ccc21)c1ccc(Cl)cc1,92.1% (inactive)
2,Nc1ccn(C2OC(F)(CO)C(O)C2F)c(=O)n1 (stereo unspecified),10.9% (inactive)
3,Cc1ccc(Nc2ccc(Nc3ccc(C)cc3S(=O)(=O)O)c3c2C(=O)c2ccccc2C3=O)c(S(=O)(=O)O)c1,111% (inactive)
4,Cc1ccc(NSc2ccccc2[N+](=O)[O-])cc1,40.2% (inactive)
5,Cc1cc(Cl)nc(N(CCCNc2ccnc3cc(Cl)ccc23)Cc2ccccn2)n1,47.4% (inactive)
6,O=C1NN(C(=O)c2ccc(O)cc2)C(c2ccccc2)=N/C1=C\c1cn(-c2ccccc2)nc1-c1ccccc1,94% (inactive)
7,N#Cc1c(NC(=O)c2cccc(C(F)(F)F)c2)sc2c1CCC(=O)C2,13.1% (inactive)
8,CCN(CC)N=Nc1nn(C(=O)Nc2ccc(Cc3ccccc3)cc2)c2ccc(Cl)cc12,59.5% (inactive)
9,Cc1ccc(C)c2c1C(=O)OC2=O,101% (inactive)
10,C=C(C)[C@@H]1CC[C@]2(CNCCO)CC[C@]3(C)[C@H](CC[C@@H]4[C@@]5(C)CCC(N)[C@@](C)(CO)[C@@H]5CC[C@]43C)[C@@H]12 (stereo partly specified),-58.1% (active)
11,C=CC(=O)Nc1cccc(C)c1Nc1cc(-c2cccnc2Cc2c(C)c(OC)cc(OC)c2C)ncn1,16% (inactive)
12,O=C(CC12CC3CC(CC(C3)C1)C2)NCCOCCOCCOCCNC(=O)c1cc2c(o1)C(=O)c1ccccc1C2=O,-5.36% (active)
13,COc1cc(-c2ccc(N=Nc3c(O)c(C(=O)Nc4ccccc4OC)cc4ccccc34)c(OC)c2)ccc1N=Nc1c(O)c(C(=O)Nc2ccccc2OC)cc2ccccc12,87.2% (inactive)
14,C=CCOc1cccc(/C=C2\SC(=Nc3ccc(O)cc3)NC2=O)c1,11.2% (inactive)
15,CC(C)CCC[C@@H](C)[C@H]1CCC2C3=CCn4c(=O)ccc(=O)n4C3CC[C@@]21C (stereo partly specified),-100% (active)
16,COc1ccccc1C(=O)NC(=S)Nc1ccc(-c2nc3ccccc3[nH]2)cc1,41.5% (inactive)
17,COC(=O)[C@]12CC[C@@H](C)[C@H](C)[C@@H]1C1=CC[C@@H]3[C@@]4(C)C(C=O)=C[C@@](C)(CO)C4=CC[C@@]3(C)[C@]1(C)CC2,45.2% (inactive)
18,O=C(NCCOCCOCCNc1cccc2c1C(=O)N(C1CCCNC1=O)C2=O)c1cc2c(o1)C(=O)c1ccccc1C2=O (stereo unspecified),3.9% (active)
